# From PubChem BioAssay
# Rows were chosen to be rich in hits. Some 3.1% of all compounds tested hit in one or more screens of this group.
# C8 TRAIL sens: sensitizes caspase-8 expressing cells to TRAIL; inhibition (viability loss, TRAIL sensitization), % at 10 µM; NB7+C8 cells + TRAIL, ATPlite viability luminescence; actives 1% (n = 360,000); AID 624354;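 active = compounds causing at least 50% loss of cell viability in the single-dose screen, relative to plate controls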
# HIF-2a block: inhibitors of HIF-2a; 786-0 RCC cells HIF-2a reporter, luciferase luminescence, overnight; inhibition, % at 18.8 µM; actives 0.72% (n = 360,000); AID 624352;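 active = inhibition of the luminescence signal of 40% or more relative to plate controls, in a single-dose primary screen at 18.75 µM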
# PPC-1+TRAIL kill: kills PPC-1 cancer cells in the presence of TRAIL; PPC-1 cells + TRAIL, ATPLite viability luminescence; cell killing (% activity), % at 4 µM or 5 µM; actives 0.41% (n = 220,000); AID 1443;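 active = cell killing above 50% in the first pass at 4 µM, then a duplicate retest at 5 µM averaging 50% or more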
# CF NFkB inh: blocks PAF-induced NF-kB reporter in cystic fibrosis cells; KKLEB NF-kB-GFP reporter, GFP fluorescence overnight; inhibition, % at 5 µM; actives 0.86% (n = 360,000);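 active = at least 50% inhibition at 5 µM, scaled per plate between neutral and stimulator controls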;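 note: PAF is a Pseudomonas aeruginosa culture filtrate used as stimulus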
# Peg3 promoter: inhibitors of Peg3 promoter; HeLa PEG-Prom luciferase reporter, luminescence, overnight; actives 1.7% (n = 360,000); inhibition, % at 20 µM; AID 588405;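 active = inhibition of at least 50% at 20 µM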
# KKLEB tox: reduces viability of KKLEB cystic fibrosis airway cells. actives 0.36% (n = 360,000). activity change (cytotoxicity), % at 5 µM. KKLEB CF airway cells viability, ATPlite luminescence, overnight; stronger effect = lower value; cells stimulated with P. aeruginosa culture filtrate;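 active = corrected activity change at or below -50% at 5 µM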
# Mdm2-MdmX confirm: confirmation of inhibitors of human Mdm2/MdmX interaction, set 2; shares compounds with HIF-2a block; SaOS-2 split-luciferase Mdm2/MdmX complementation, luminescence; actives 99% (n = 740); AID 504601; inhibition, % at 8 µM;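 active = mean inhibition of the luminescence signal across two replicates at or above 26 percent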
# HIF-2a inh conf: confirmation of HIF-2a inhibitors | shares compounds with HIF-2a block | 786-0 RCC cells, HIF-2a luciferase reporter luminescence, overnight | inhibition, % at 18.8 µM | actives 56% (n = 1,800) | AID 651580;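 active = mean inhibition across four replicates of at least 40 percent at the single tested concentration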
# HIF-1a cs: counter-screen for HIF-2a inhibitors: HIF-1a inhibition in MiaPaCa-2 cells. AID 651589. shares compounds with HIF-2a block. MiaPaCa-2 HIF-1a luciferase reporter, desferoxamine, overnight. actives 72% (n = 1,800). inhibition, % at 18.8 µM;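 active = mean inhibition of the reporter signal across four replicates at the single tested dose of 50% or more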
# Hits are given with their value; 0 = inactive; - = no result shown.
SMILES,C8 TRAIL sens,HIF-2a block,PPC-1+TRAIL kill,CF NFkB inh,Peg3 promoter,KKLEB tox,HIF-2a inh conf,HIF-1a cs,others
COc1ccc(-c2csc(C(NC(C)=O)c3ccccc3)n2)cn1 (configuration not stated),0,0,-,0,0,0,-,-,
CCN(Cc1ccccc1)c1ccc(/C=N/N=C(N)N)cc1,0,93.5,0,0,108.0,0,0,107.6,Mdm2-MdmX confirm=103.2
Cc1cc(C)c(S(=O)(=O)N2CCN(CCN3C(=O)c4cccc5cccc(c45)C3=O)CC2)cc1[N+](=O)[O-],-,-,0,-,-,-,-,-,
CN(C)c1ccc(/C=C/c2ccc3ccccc3[n+]2C)cc1,0,0,0,0,0,0,-,-,
Cc1nnc(NC(=O)c2nc(S(=O)(=O)Cc3ccccc3)ncc2Cl)s1,83,64,-,83,110,0,0,106,
COC(=O)COc1ccc(NC(=O)C(c2ccccc2)c2ccccc2)cc1,0,88.2,-,0,0,0,0,0,
O=C(CC(O)(CC(=O)OCc1ccccc1)C(=O)OCc1ccccc1)OCc1ccccc1,0,0,-,0,0,0,-,-,
Cc1cc(N/C=C/C(=O)c2cccs2)ccc1F,0,0,0,0,0,0,-,-,
COc1ccc2c(c1)/C(=C\c1cccc(/C=C3/C(=O)Nc4ccc(OC)cc43)n1)C(=O)N2,0,89.6,-,83.3,106.8,0,98.5,106.5,
CCOC(=O)Nc1ccc2c(COC(=O)C(NS(=O)(=O)c3ccc(Cl)cc3)C(C)O)cc(=O)oc2c1 (configuration not stated),0,0,-,0,0,0,-,-,
Clc1ccc2c(c1)-c1ccccc1C1=NCCN12,0,45.0,-,0,109.7,0,0,103.9,
CC(C)(C)c1ccc(C(=O)Nc2sc3c(c2C(=O)O)CCC3)cc1,0,96,0,0,0,0,96,75,
O=C1CC(c2ccncc2)c2cc3c(cc2N1)OCCO3 (configuration not stated),0,0,0,0,0,0,-,-,
COc1ccc(-c2oc(NC(=O)CSc3ncn[nH]3)c(C#N)c2-c2ccc(OC)cc2)cc1,0,0,0,0,0,0,-,-,
O=C(Nc1ccccc1)OCCOc1ccc(Cl)cc1Cl,0,0,-,0,0,0,-,-,
CCOc1ccccc1N(CC(=O)NC1CCCC1)C(=O)CNC(=O)c1cccs1,0,0,-,0,0,0,-,-,
COc1ccc(CC(=O)Nc2ccc(F)c(F)c2F)cc1S(=O)(=O)N1CCOCC1,0,0,-,0,0,0,-,-,
CC[C@]12c3[nH]c4ccccc4c3CCN1C(=O)C(CC(=O)NCc1cccc(C(F)(F)F)c1)C[C@@H]2C(=O)N1CCN(C(=O)C2CC2)CC1 (some centres not stated),0,0,-,0,0,0,-,-,
Cc1cccc(NC(=O)C(C)Oc2ccc(C)nc2[N+](=O)[O-])c1 (configuration not stated),0,0,-,0,0,0,-,-,
C=CCn1c(=O)c(C(=O)Nc2ncccc2C)c(O)c2ccccc21,0,0,-,0,0,0,-,-,
C=CCOC(=O)CSCC(NC(=O)OC(C)(C)C)C(=O)OCC (configuration not stated),0,57.8,0,0,0,0,45.0,0,
O=C1C(=C(c2ccccc2)N2CCOCC2)Cc2ccccc21,0,91,-,91,108,0,98,105,
COCCNC(=O)C1(C)CCCN(C(=O)c2ccc(F)c(Cl)c2)C1 (configuration not stated),0,0,-,0,0,0,-,-,
COc1ccc([C@H]2CC(=O)C=C(/C=C/c3ccccc3)C2)cc1OC,0,0,-,0,0,0,-,-,
CCOC(=O)c1cc(OC(C)=O)c2ccc(OC)c(OC)c2c1,0,0,-,0,0,0,-,-,
SMILES,C8 TRAIL sens,HIF-2a block,PPC-1+TRAIL kill,CF NFkB inh,Peg3 promoter,KKLEB tox,HIF-2a inh conf,HIF-1a cs,others
Cc1cc(N2CCCC2)nc2ccccc12,0,0,0,0,0,0,-,-,
COCC(C)n1c(C)cc(C(=O)COC(=O)c2cc(=O)[nH]c3ccccc23)c1C (configuration not stated),0,43,-,0,52,0,45,0,
COc1cc(OC)cc(-c2cc3nc(C)c(CCC(=O)NCc4ccccc4)c(C)n3n2)c1,0,69,0,0,0,0,79,87,
C[C@H](CO)N1C[C@H](C)[C@@H](CN(C)Cc2ccc(C(=O)Nc3ccccc3N)cc2)Oc2c(NC(=O)C3CCCCC3)cccc2C1=O,0,0,-,0,0,0,-,-,
COc1cc(/C=C/C(=O)c2ccc(NS(=O)(=O)c3ccc(C)cc3)cc2)cc(OC)c1O,0,54,0,0,65,0,64,104,
COc1ccc(C=O)c(-c2c(-c3ccccc3OC)sc3ccccc23)c1,0,0,-,-,-,-,-,-,
c1cc[n+](CCCC[n+]2ccccc2)cc1,0,0,-,0,0,0,-,-,
CCCCn1c(=O)[nH]c(=O)c2c1nc(Cn1ncc(Cl)c(Cl)c1=O)n2CCC,95,96,-,103,104,-81,71,97,Mdm2-MdmX confirm=103
O=C(CCl)N(c1ccccc1)c1c[nH]c2ccccc12,97.5,73.4,0,64.1,86.2,-54.1,53.1,103.7,Mdm2-MdmX confirm=103.0
CCC(CC)C(=O)N1c2ccc(F)cc2CCC1C (configuration not stated),0,0,0,0,0,0,-,-,
CCN(CC)CCOc1ccc2c(c1)C(=NO)c1cc(OCCN(CC)CC)ccc1-2,0,54.4,0,0,107.2,0,0,106.9,
COCCCNC(=O)c1cccs1,0,0,0,0,0,0,-,-,
CN(C)CCCNc1cc(C(C)(C)C)nc2c(-c3ccc(Cl)cc3)cnn12,0,0,0,0,104,0,-,-,Mdm2-MdmX confirm=102
COC(=O)c1ccc(COc2ccccc2/C=C(\C#N)C(=O)Nc2c(C)cccc2C)cc1,0,46.1,0,0,62.1,0,45.1,81.7,
CCCOc1ccc(C(=O)C(CN2CCOCC2)c2ccccc2)cc1 (configuration not stated),0,63,0,0,94,0,0,100,
COC(=O)COc1ccc(S(=O)(=O)N2CCN(c3ccccc3F)CC2)cc1,0,66.4,0,0,0,0,0,0,
